Reference: PubChem BioAssay (Tox21)
Unmarked numbers belong to inactive results. Results filed as inconclusive are left out. A call without a number means that no potency is given here. The source made the active and inactive calls. Unless noted, calls follow the shape of the dose curve; as a rule, active = well fitted curve in the direction sought with a large enough effect in the repeat runs; inconclusive = weak or mixed curves; inactive = no such curve, though single readings can be large; an effect the other way counts as inactive or inconclusive.

Assays:
[1] = Human pregnane X receptor (PXR) small molecule agonists, qHTS cell viability counter screen (AID 1346977); also: nearly all actives have a fitted effect of over 50% in size
Procedure, shortened: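 PXR-Luc HepG2, 2,000 cells/well, 5% charcoal-stripped FBS; 5hr settle; cpd 24hr, 37C/5% CO2; CellTiter-Fluor at 23hr, read 1hr later (fluorescence).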

[2] = Caspase-3/7 induction in HepG2 cells by small molecules, qHTS assay (AID 1346978); also: nearly all actives have a fitted effect of over 15% in size
Procedure, shortened: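 Caspase-3/7 induction was measured by Caspase-Glo 3/7 luminescence (30 min, room temperature) after a 17 hr compound exposure of wild-type HepG2 cells seeded at 2,000 per well and pre-incubated 5 hr.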

[3] = Caspase-3/7 induction in CHO-K1 cells by small molecules, qHTS cell viability counter screen (AID 1346979); also: nearly all actives have a fitted effect of over 35% in size; also: potency is read from the fitted curve at half-maximal effect
Procedure, shortened: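 Cells (CHO-K1, wild type) are plated at 1,500 per well and incubated 5hr. Test compounds in DMSO are then pinned in, followed by 16hr at 37C and 5% CO2. Viability is read by CellTiter-Fluor fluorescence after 1hr.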

[4] = Caspase-3/7 induction in CHO-K1 cells by small molecules, qHTS assay (AID 1346980); also: nearly all actives have a fitted effect of over 15% in size
Procedure, shortened: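 Luminescent Caspase-Glo 3/7 read (30min, room temperature) quantified apoptosis induction. Cells were wild-type CHO-K1, treated with compound for 17hr at 37 C and 5% CO2.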

[5] = Caspase-3/7 induction in HepG2 cells by small molecules, qHTS cell viability counter screen (AID 1346981); also: series mostly up to about 92 µM; nearly all actives have a fitted effect of over 30% in size
Procedure, shortened: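 Multiplexed with the caspase-3/7 assay: HepG2 cells, 16 hr compound treatment, CellTiter-Fluor viability detection by fluorescence.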

[6] = target: Nuclear receptor subfamily 1 group I member 2 (Homo sapiens) (UniProt O75469); assay: Human pregnane X receptor (PXR) small molecule agonists, qHTS assay (AID 1346982); also: nearly all actives have a fitted effect of over 35% in size; also: potency is read from the fitted curve at half-maximal effect
Chain of Nuclear receptor subfamily 1 group I member 2 (Homo sapiens) (O75469 whole entry, looked up): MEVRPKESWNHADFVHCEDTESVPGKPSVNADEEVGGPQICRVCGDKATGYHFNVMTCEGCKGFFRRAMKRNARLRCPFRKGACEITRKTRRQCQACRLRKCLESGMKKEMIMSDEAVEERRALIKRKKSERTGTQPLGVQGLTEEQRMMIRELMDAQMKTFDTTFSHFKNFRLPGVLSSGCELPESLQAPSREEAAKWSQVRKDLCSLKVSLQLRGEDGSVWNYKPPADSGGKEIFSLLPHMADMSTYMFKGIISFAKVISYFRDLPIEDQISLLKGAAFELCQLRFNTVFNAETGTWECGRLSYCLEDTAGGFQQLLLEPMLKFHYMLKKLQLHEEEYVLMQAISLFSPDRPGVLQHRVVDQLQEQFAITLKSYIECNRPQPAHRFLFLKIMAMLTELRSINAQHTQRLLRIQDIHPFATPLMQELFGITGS
Procedure, shortened: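 We seeded PXR-Luc HepG2 cells in assay medium containing 5% charcoal-stripped FBS, added compounds 5 hr later, incubated 24 hr, and read luminescence with ONE-Glo reagent.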

[7] = target: Acetylcholinesterase (Homo sapiens) (UniProt P22303); assay: Acetylcholinesterase (AChE) small molecule antagonists: colormetric cell-based qHTS assay (AID 1347395; calls by dose curve; also: nearly all actives have a fitted effect of over 30% in size; also: potency is read from the fitted curve at half-maximal effect)
Chain of Acetylcholinesterase (Homo sapiens) (P22303 whole entry, looked up): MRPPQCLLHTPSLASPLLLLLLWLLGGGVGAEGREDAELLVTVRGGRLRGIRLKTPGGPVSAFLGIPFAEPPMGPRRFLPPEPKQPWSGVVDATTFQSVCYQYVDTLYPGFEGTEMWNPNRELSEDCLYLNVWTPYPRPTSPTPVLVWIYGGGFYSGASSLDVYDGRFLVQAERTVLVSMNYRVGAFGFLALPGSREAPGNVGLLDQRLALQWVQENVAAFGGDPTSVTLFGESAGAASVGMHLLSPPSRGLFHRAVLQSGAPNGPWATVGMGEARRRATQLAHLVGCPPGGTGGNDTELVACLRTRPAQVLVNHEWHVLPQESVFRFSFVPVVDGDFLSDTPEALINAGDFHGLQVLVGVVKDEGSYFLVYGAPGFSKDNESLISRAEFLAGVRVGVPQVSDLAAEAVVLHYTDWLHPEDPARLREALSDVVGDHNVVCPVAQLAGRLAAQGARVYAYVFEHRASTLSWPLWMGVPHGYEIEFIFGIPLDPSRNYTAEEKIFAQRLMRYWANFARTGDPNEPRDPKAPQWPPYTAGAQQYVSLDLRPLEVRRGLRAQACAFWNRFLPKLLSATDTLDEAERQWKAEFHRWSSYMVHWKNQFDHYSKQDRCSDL
Procedure, shortened: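 Colorimetric read-out: DTNB detects thiocholine released when cellular AChE in SH-SY5Y cells hydrolyses acetylthiocholine. Cells attached overnight, received compound for 30 min at 37 C, then substrate mix for 90 min at 37 C.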

[8] = target: Nuclear receptor subfamily 1 group I member 2 (Rattus norvegicus) (UniProt Q9R1A7); assay: Rat pregnane X receptor (rPXR) activation by small molecules, qHTS assay (AID 1346983); conditions: rPXR luciferase reporter cells, One-Glo luminescence, 24 h; max activation: active compounds read high; also: nearly all actives have a fitted effect of over 20% in size; also: potency is read from the fitted curve at half-maximal effect
Chain of Nuclear receptor subfamily 1 group I member 2 (Rattus norvegicus) (Q9R1A7 whole entry, looked up): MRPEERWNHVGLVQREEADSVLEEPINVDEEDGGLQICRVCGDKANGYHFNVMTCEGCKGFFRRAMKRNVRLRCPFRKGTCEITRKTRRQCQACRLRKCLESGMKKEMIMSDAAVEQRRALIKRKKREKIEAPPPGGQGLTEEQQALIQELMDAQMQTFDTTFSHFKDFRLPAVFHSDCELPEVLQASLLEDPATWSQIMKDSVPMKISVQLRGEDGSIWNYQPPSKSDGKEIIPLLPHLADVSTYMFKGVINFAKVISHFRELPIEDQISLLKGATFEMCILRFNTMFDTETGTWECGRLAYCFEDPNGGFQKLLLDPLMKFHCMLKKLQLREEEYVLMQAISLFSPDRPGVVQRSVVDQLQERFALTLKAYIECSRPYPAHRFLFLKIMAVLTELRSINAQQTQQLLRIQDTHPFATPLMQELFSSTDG
Procedure, shortened: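 Luminescent readout (One-Glo luciferase, 30 min room temperature) followed 24 hr compound treatment at 37 C of rPXR cells plated 2,000 per well and preincubated 5hr; qHTS format with compounds delivered in DMSO.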

[9] = target: Nuclear receptor subfamily 1 group I member 2 (Homo sapiens) (UniProt O75469); assay: CYP3A4 induction through human pregnane X receptor (PXR) by small molecules, qHTS assay (AID 1346984); also: nearly all actives have a fitted effect of over 40% in size
Procedure, shortened: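 qHTS, concentration-response format: HepG2 DPX-2 line, PXR/CYP3A4-luc. Exposure 24 h, 37C. Substrate Luciferin-IPA 3uM final, 3 h. Detection One-Glo, 30 min RT.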

[10] = target: Nuclear receptor subfamily 1 group I member 2 (Homo sapiens) (UniProt O75469); assay: Human pregnane X receptor (PXR) activation by small molecules, qHTS assay (AID 1346985); also: nearly all actives have a fitted effect of over 40% in size
Procedure, shortened: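 DPX-2 cells (HepG2 co-transfected with a PXR response element and a CYP3A4-promoter luciferase construct) were seeded at 2,000 per well, rested 5 hr at 37C, then exposed to DMSO-dissolved compounds for 24 hr. Activation was read as luciferase luminescence.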

SMILES	Potency [1]	Potency [2]	Potency [3]	Potency [4]	Potency [5]	Potency [6]	Potency [7]	max activation [8] [%]	Potency [9]	Potency [10]	Potency [8]
Clc1cccc(N2CCNCC2)c1	inactive	inactive	inactive	inactive	inactive	inactive	inactive	–	–	–	–
CCCCOC(=O)c1ccccc1N	inactive	inactive	inactive	inactive	inactive	inactive	inactive	–	–	–	–
C[C@]1(O)CC[C@H]2[C@@H]3CCC4=CC(=O)CC[C@]4(C)[C@@]3(F)[C@@H](O)C[C@@]21C	inactive	inactive	inactive	inactive	inactive	48.9 µM (active)	inactive	–	–	–	–
CCC#N	inactive	inactive	inactive	inactive	inactive	inactive	inactive	–	–	–	–
ClCC(Cl)Cl	inactive	inactive	inactive	inactive	inactive	inactive	36.8 µM (active)	–	–	–	–
CCS(=O)(=O)C(C)(C)S(=O)(=O)CC	inactive	inactive	inactive	inactive	inactive	inactive	inactive	-0.861	inactive	inactive	–
CCC1(c2ccccc2)C(=O)NC(=O)NC1=O	inactive	inactive	inactive	inactive	inactive	inactive	inactive	-0.894	inactive	inactive	–
Clc1ccccc1N1CCNCC1	inactive	inactive	inactive	inactive	inactive	inactive	inactive	–	–	–	–
OCCSCSCCO	inactive	inactive	inactive	inactive	inactive	inactive	inactive	–	–	–	–
CNC(=O)Oc1ccccc1C1OCCO1	inactive	inactive	inactive	inactive	inactive	inactive	inactive	–	–	–	–
CCCSC(=O)Cl	inactive	inactive	inactive	inactive	inactive	inactive	inactive	–	–	–	–
CCOC(=O)N(C)C(=O)CSP(=S)(OCC)OCC	inactive	inactive	–	inactive	inactive	30.6 µM (active)	–	–	–	–	–
CCc1cc2c(s1)-n1c(C)nnc1CN=C2c1ccccc1Cl	inactive	inactive	inactive	inactive	inactive	–	inactive	–	–	–	–
CC(=O)CCc1ccc2c(c1)OCO2	inactive	inactive	–	inactive	inactive	inactive	inactive	–	–	–	–
C[C@@H]1CN(C2CCC(C#N)(c3ccc(F)cc3)CC2)CC[C@]1(C(=O)O)c1ccccc1 (stereo partly specified)	inactive	inactive	inactive	–	inactive	inactive	inactive	-1.37	inactive	inactive	–
COc1cccc(C(=O)NN(C(=O)c2cc(C)cc(C)c2)C(C)(C)C)c1C	inactive	inactive	61.1 µM (active)	–	–	inactive	inactive	–	–	–	–
CN1C[C@@H](NS(=O)(=O)N(C)C)C[C@@H]2c3cccc4c3c(cn4C)C[C@H]21	inactive	inactive	–	inactive	inactive	23.7 µM (active)	inactive	–	–	–	10 µM (active)
CCCCC(=O)Cl	inactive	inactive	inactive	–	inactive	inactive	inactive	–	–	–	–
ClC(Cl)Br	inactive	inactive	inactive	–	inactive	–	inactive	–	–	–	–
OCCBr	inactive	inactive	inactive	inactive	inactive	–	inactive	–	–	–	–
CCC(C)n1c(=O)[nH]c(C)c(Br)c1=O (stereo unspecified)	inactive	inactive	inactive	inactive	inactive	–	inactive	–	–	–	–
CN(C)CCc1ccc(O)cc1	inactive	inactive	–	inactive	inactive	inactive	inactive	-2.69	inactive	inactive	–
CCCCOP(=O)(O)OCCCC	inactive	inactive	–	inactive	inactive	inactive	inactive	–	–	–	–
O=C1CN2CCOC2(c2ccccc2Cl)c2cc(Cl)ccc2N1 (stereo unspecified)	inactive	inactive	inactive	–	inactive	–	inactive	–	–	–	–
O=C(O)C(Br)CBr (stereo unspecified)	inactive	inactive	–	inactive	inactive	62.2 µM (active)	inactive	–	–	–	–
COC(=O)c1ccccc1S(=O)(=O)NC(=O)Nc1nc(C)cc(C)n1	inactive	inactive	–	inactive	inactive	inactive	–	–	–	–	–
CC1CCC(=O)O1 (stereo unspecified)	inactive	inactive	inactive	–	inactive	inactive	inactive	–	–	–	–
